Source: PubChem BioAssay (DiRusso Lab, Biochemistry Department, University of Nebraska)
Algae TAG accum – increases triacylglycerol in Chlamydomonas reinhardtii. Chlamydomonas reinhardtii TAG, Nile Red fluorescence, 72 h. calls only at 10 µM (by protocol). 44,000 compounds, 0.84% hits; call rule not given here;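 note: hits raise Nile Red signal meaning more stored TAG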
An asterisk follows results filed as active. This is one part of a sample in which hits are shown more often than they occur.

Cc1ccc(OCCCn2ccnc2)c([N+](=O)[O-])c1 was read as Algae TAG accum inactive.
C1CCN(C2CCN(C3C4CC5CC(C4)CC3C5)CC2)CC1 (stereo not drawn) was read as Algae TAG accum inactive.
For COc1ccc(CC(=O)NC2CCCC2)cc1 the results were Algae TAG accum inactive.
For CCOc1ccc(C(=O)N2CCN(c3ccc(Cl)cc3[N+](=O)[O-])CC2)cc1 the results were Algae TAG accum inactive.
For Cc1ccc(OCCn2ccnc2)c(Cl)c1 the results were Algae TAG accum inactive.
`O=C(C1=C(O)C(=O)N(CCN2CCOCC2)C1c1ccc(Cl)cc1)c1ccco1` (stereo not drawn) gave Algae TAG accum inactive.
For O=C(/C=C/c1ccc(-c2cc(Cl)ccc2Cl)o1)c1ccco1 the results were Algae TAG accum inactive.
For Cc1ccccc1OCCOCCN1CCN(C)CC1 the results were Algae TAG accum inactive.
For O=C(CSc1ccccc1)Nc1cc(Cl)ccc1Cl the results were Algae TAG accum inactive.
`CC(=O)C1=C(C)NC(SCC(=O)c2ccc(F)cc2)=C(C#N)C1c1cccs1` (stereo not drawn) gave Algae TAG accum inactive.
COc1ccc(CN2CCCN(C)CC2)c(OC)c1 was read as Algae TAG accum inactive.
For O=C(C(=O)N1CCOCC1)c1c(-c2ccccc2)cc2ccccn12 the results were Algae TAG accum inactive.
N#CCCN(C(=O)c1sc2ccccc2c1Cl)c1ccccc1 was read as Algae TAG accum inactive.
O=C(NCC1CCCO1)c1ccccc1CCc1ccccc1 (stereo not drawn) was read as Algae TAG accum inactive.
Screening CNC(=O)C(=O)Nc1ccc(C)c(C)c1 returned Algae TAG accum inactive.
Screening O=C(NC1CCCCCCC1)c1ccccc1 returned Algae TAG accum inactive.
For OC(CNCCc1ccccc1)c1ccccc1 (stereo not drawn) the results were Algae TAG accum active.
For CCCNC(=O)C(=O)Nc1cccc(F)c1 the results were Algae TAG accum inactive.
For O=C(CCN1CCOCC1)NC12CC3CC(CC(C3)C1)C2 the results were Algae TAG accum inactive.
Screening Cc1ccc(C(=O)Nc2cc(Cl)cc(Cl)c2)cc1 returned Algae TAG accum inactive.
Cc1c(C(=O)Nc2ccccc2C(=O)NCc2ccccc2)cccc1[N+](=O)[O-] was read as Algae TAG accum active.
`CS(=O)(=O)N(CC(=O)Nc1ccccc1C(N)=O)c1ccc(I)cc1` gave Algae TAG accum inactive.
Screening COc1ccc(C(=O)NCc2ccccc2)cc1[N+](=O)[O-] returned Algae TAG accum inactive.
For Fc1ccc(-c2nc(-c3ccc(Br)cc3)no2)cc1 the results were Algae TAG accum inactive.
`O=C(CN1CCCCC1)NCC12CC3CC(CC(C3)C1)C2` gave Algae TAG accum active.
For Cc1ccc(NC(=O)c2ccccc2[N+](=O)[O-])cc1F the results were Algae TAG accum inactive.
Screening CC(CO)(CO)NC(=O)C(=O)Nc1ccccc1 returned Algae TAG accum inactive.
Screening C/C=C(\C)CN1CCN(C/C=C/c2ccccc2)CC1 returned Algae TAG accum active.
Screening O=C(NC1CCN(Cc2ccccc2)CC1)c1ccc(Cl)cc1Cl returned Algae TAG accum active.
Screening COc1ccccc1CC(=O)NC1CC(C)(C)NC(C)(C)C1 returned Algae TAG accum inactive.
For Clc1cc(Br)ccc1OCCCN1CCOCC1 the results were Algae TAG accum active.
`OC(COc1ccc(OCC(O)CN2CCCC2)cc1)CN1CCCC1` (stereo not drawn) gave Algae TAG accum inactive.
Cc1cc(N2CCOCC2)nc(NCc2ccccc2)n1 was read as Algae TAG accum inactive.
For O=[N+]([O-])c1ccc(OCCCCN2CCCCC2)cc1 the results were Algae TAG accum inactive.
CN1CCCN(Cc2ccc([N+](=O)[O-])o2)CC1 was read as Algae TAG accum active.
CN1CCN(CCCc2ccccc2)CC1 was read as Algae TAG accum inactive.
For O=c1c2c(nc(NCCO)n1Cc1ccccc1)-c1ccccc1CC21CCCC1 the results were Algae TAG accum inactive.
Screening O=C(Nc1nnc(Cc2ccc(Cl)cc2)s1)c1cccc(F)c1 returned Algae TAG accum inactive.
O=c1c(CN2CCN(Cc3ccc4c(c3)OCO4)CC2)coc2ccccc12 was read as Algae TAG accum inactive.
For Cc1ccc(OCCN2CCCC2)cc1C the results were Algae TAG accum inactive.
Screening Cc1cc(Br)ccc1OCCCCN1CCOCC1 returned Algae TAG accum inactive.
`COc1ccc(Br)cc1C(=O)Nc1ccc(F)cc1F` gave Algae TAG accum inactive.
O=[N+]([O-])c1ccc(O)c(CN2CCOCC2)c1 was read as Algae TAG accum inactive.
`CC(NC(=O)CN1CCOCC1)C1CC2CCC1C2` (stereo not drawn) gave Algae TAG accum inactive.
`Fc1ccccc1OCCN1CCOCC1` gave Algae TAG accum inactive.
For COc1cccc(OC)c1OCCOc1cc(Cl)ccc1Cl the results were Algae TAG accum inactive.
For COc1ccc(-c2noc(COc3ccc(Br)cc3C)n2)cc1OC the results were Algae TAG accum inactive.
For Cc1ccc(OCC(=O)Nc2ccc(C(=O)Nc3nccs3)cc2)cc1C the results were Algae TAG accum inactive.
For COc1ccc(NC(=O)C(Cl)Cl)cc1Cl the results were Algae TAG accum inactive.
CC(C)=CCC[C@H](C)CCN1CCN(C)CC1 was read as Algae TAG accum active.
O=C(NC1CCC(NC(=O)c2cccc(Cl)c2)CC1)c1cccc(Cl)c1 (stereo not drawn) was read as Algae TAG accum inactive.
For CN1CCC(N(C)C/C=C/c2ccccc2[N+](=O)[O-])CC1 the results were Algae TAG accum inactive.
Screening O=C(CSc1nc2ccc([N+](=O)[O-])cc2s1)c1ccc(Cl)cc1 returned Algae TAG accum inactive.
COc1ccc(N2CCN(C(=O)c3ccc(S(=O)(=O)N4CCC(C)CC4)cc3)CC2)cc1 was read as Algae TAG accum inactive.
